According to the supplement of paper PMC6555819:

These sequences were tested on VDR:RXRa (NR concentration 270 nM, RXRa partner concentration 90 nM) (assay: PBM binding z-score (relative to random genomic background probes); higher = stronger binding; sequences stand for … in GC…GCGATTGACAGCGTAGAATGAAGG).
Method: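 Protein-binding microarray (Agilent 4x180K custom design, double-stranded 60-nt probes: 5' GC cap, 34-nt variable region, 24-nt constant primer region; full probe sequence given). Purified or IVT nuclear receptor:RXRα heterodimers (3:1 NR:RXRα, mostly 270:90 nM) or homodimers were incubated for 1 h in PBS with 2% milk and no ligand, then detected with Alexa488 antibodies. Fluorescence from o1-orientation probes (~5 replicates averaged) was converted to z-scores against 500 random hg19 background probes. Variable regions are seed direct-repeat (DR0–DR5) sites, all their single-nucleotide variants and half-site ablations.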
With CCGACCGGGGCAAGGTTACCATAACGCACAGCCA the PBM binding z-score was 0.334.
In the case of TTACCAAGGGGAAAGGTCGTTGATGCACGCCTTG, the PBM binding z-score is reported as 1.98.
For TCGAGTAGGTTAGGGGCAGTCAGAATGGCGTCGA, the PBM binding z-score was 0.0468.
For AATACAGGGCCACTAGGCCAGAGTAGGTACGAAT, the PBM binding z-score was -0.225.
CAAACTAGGTTACAGAGGTCAAAGTCCGTGCGTA was tested, and the PBM binding z-score was 7.06.
For GGAACGAGGGCAAGTTGATCGCAGAGTTTGATGG, the PBM binding z-score was 0.673.
ATCGAAATGTCGAAGGTGAGTATACCCACCCGAA showed a PBM binding z-score of -0.0982.
For CCTAGCAGGTCAGGGTCACTCAAGCATTTCGCTT, the PBM binding z-score was 4.13.
For TGAATGAGGTTATAAGATCAGGTAACGTTGCAAA, the PBM binding z-score was 1.14.
Work on GCTAGCATGCCATTTGGGTCACTCAATGACGGGC yielded a PBM binding z-score of 0.372.
Sequence CTCGAAAGGTCTGTTGAGGTGAGTATACGGATAA has a PBM binding z-score of 0.221.
GCTCGGAGGACAAGGTCAGAGCCTTGTCCGTAGA was tested, and the PBM binding z-score was 1.43.
For AATACAGGGTCAACGTAGGCCAGAGTACGCACAG, the PBM binding z-score was 5.06.
Work on CATACTGGGCCAAAGGTCATTGATTCCAATGCTC yielded a PBM binding z-score of 5.1.
Sequence GAAACGAGGGCAAGTTGATAGCAGAGTTTGATGG has a PBM binding z-score of 1.51.
CGTCAAAGTTCAAGGTGACGTAACAGAAAGCAGC showed a PBM binding z-score of 3.91.
In the case of CAAACTAGGTCAAGAGGTCAAAGTACGCTTCCCG, the PBM binding z-score is reported as 6.22.
For CCTACTGGGCCAAGGTCCTTGATCAGTCAAAGCA, the PBM binding z-score was -0.657.
With AGTCAAAGTTCACTAGGTCACGTAAGATTCAGCT the PBM binding z-score was 5.1.
CCTATTTGGTCAAGGTCACACACGCTATAGGTAC showed a PBM binding z-score of 4.18.
GCTTACGGGTCAAAGGTAATAGCATGAATAGAAT gave a PBM binding z-score of 4.12.
Sequence AGAATGAGGTTATTAAGATCAGGGACTTGCGGTC has a PBM binding z-score of 2.47.
Work on CCTTATGGGTCACTCCAGGTTATAGCATCGGAGT yielded a PBM binding z-score of 3.33.
With TCTAGTAGGTTACCAATGGGGCATTCAGCTTTCT the PBM binding z-score was 0.81.
In the case of ATATGTAGGATACATCCGGGTCATTCAGGCTATG, the PBM binding z-score is reported as 3.21.
In the case of CGAACTAGGTTAAGGACAGTGAATCTCCGCACGC, the PBM binding z-score is reported as -0.159.
In the case of AGAATTAGGTTATACGTAGATCAGGGAAGAAAGT, the PBM binding z-score is reported as 0.22.
In the case of TAGCCGAGGTCATGCGGGCCAGTATAGTGTCGGC, the PBM binding z-score is reported as 5.82.
CCTTACGAGTCAAGGTTATAGCACGGGTGGTACG was tested, and the PBM binding z-score was 0.509.
Sequence AGAATGAGGTTTCCAAAGATCAGGGAAACGCTTG has a PBM binding z-score of -0.555.
Sequence CAAACTAGATCACCGGAAGGTCAAAGTCCGCATG has a PBM binding z-score of 3.03.
With CGTCCACGGTCAAGGTCAGTGAAAGAGACTCGAA the PBM binding z-score was 1.43.
AGAATGAGGTTACCAAAGCTCAGGGAAACGCTTG showed a PBM binding z-score of 0.99.
TCTTGTAGAGCAATAGAGGTTAAGAAAGTGCGCT was tested, and the PBM binding z-score was 1.18.
Work on CCTAGCGGGCCAGGGTCACTCAAGCATTTCGCTT yielded a PBM binding z-score of 2.36.
For GGAACGAGGGCAAGTTTATAGCAGAGTTTGATGG, the PBM binding z-score was 1.32.
Work on TCTCGGAGGACACGAAGGTCAGTGCTTTCCAGAG yielded a PBM binding z-score of 2.08.
For TTAGCAAGGTGAAAGGTCGTTGATGCACGCCTTG, the PBM binding z-score was 2.93.
Work on GCTATTACTTGAAAGGGCAACCGAATGATTCTCG yielded a PBM binding z-score of 0.432.
TCATATAGGTAAACAGGTGAAAGGCCGTAAGTTA was tested, and the PBM binding z-score was 0.988.
